# In PubChem BioAssay (Tox21):
# A number with no mark means an inactive call. Calls come from the whole dose curve; as a rule, active = well fitted activation curve with a large enough effect in the repeat runs; inconclusive = weak or mixed curves; inactive = flat fitted curve, though single readings scatter.
# Experiment: Caspase-3/7 induction in CHO-K1 cells by small molecules, qHTS assay (AID 1346980); note: nearly all actives have a fitted effect of over 15% in size
# Conditions: CHO-K1 caspase-3/7 induction, Caspase-Glo luminescence, 17 h; series mostly up to 92.4 µM; caspase-3/7 activation: at the top concentration
# Description: National Center for Advancing Translational Sciences [NCATS]
# NIH Chemical Genomics Center [NCGC]
# U.S. Environmental Protection Agency [EPA]
# National Institutes of Environmental Health Sciences [NIEHS]
# National Toxicology Program [NTP]
# Apoptosis is a process of programmed cell death and plays a central role in the development of multicellular organisms. It is a highly regulated process and induces cell death by activating caspases, which are the members of cysteine aspartic acid-specific protease (caspase) family. Caspases involved in apoptosis are classified by their mechanism of action as initiator caspases (caspase-2, -8, -9 and -10) and executioner caspases (caspase-3, -6, and -7). Inhibition of apoptosis results in number of cancers, autoimmune diseases, inflammatory diseases and viral infection. To identify small molecule compounds that induce apoptosis, a homogeneous, luminescent Caspase-Glo 3/7 assay was used. Wild type CHO-K1 cells were used to screen Tox21 libraries for identifying caspase-3/7 activity inducers.
# CHO-K1 cells were dispensed at 1,500 per well in 5uL of culture medium into white solid bottom 1536-well plates (Corning Life Sciences, Corning, NY) using a Multidrop Combi (Thermo Scientific, Waltham, MA) dispenser. The assay plates were incubated at 37 C and 5% CO2 for 5hr, and then 23nL of compounds dissolved in DMSO and positive control were transferred using a Pintool station (Wako, San Diego, CA). The assay plates were incubated at 37C and 5% CO2 for 17hr. For caspase-3/7 activity read, 4uL of Caspase-Glo 3/7 reagent (Promega Corporation, Madison, WI) was added to each well of the assay plates using Flying Reagent Dispenser (FRD, Aurora Discovery, San Diego, CA) and incubated the assay plates at room temperature for 30min. The luminescence signal was quantified using a ViewLux plate reader (Perkin Elmer, Shelton, CT).
# % is set by controls: 0 for no effect and ±100 for the full control effect.
row,SMILES,caspase-3/7 activation
1,CCCCCCCCCCCCC(=O)O,-3.05%
2,CCCCCCc1ccc(N)cc1,2.23%
3,CC(CN)CCCN (stereo not given),-0.207%
4,CCOC(=O)C1=C(C)NC(C)=C(C(=O)OC)C1c1cccc([N+](=O)[O-])c1 (stereo not given),-0.531% [at 42.5 µM]
5,CC[C@H](C)[C@@H](C(=O)O)n1sc2ccccc2c1=O,0.398%
6,O=C1c2cccc(O)c2C(=O)c2c(O)cc(CO)cc21,-0.124%
7,CCN(CC)CCOC(=O)C1(c2ccccc2)CCCC1,-1.8% [at 42.5 µM]
8,CNS(=O)(=O)Cc1ccc2[nH]cc(CCN(C)C)c2c1,-0.486% [at 42.5 µM]
9,CCCC[C@H]1CN(CC2CCOCC2)C(=O)OC12CCN(C1(C)CCN(C(=O)c3c(C)ncnc3C)CC1)CC2,-0.86%
10,COC(=O)CSc1cc(N=c2sc(=O)n3n2CCCC3)c(F)cc1Cl,-0.277%
11,CN(C)CC[C@@H](c1ccc(Br)cc1)c1ccccn1,0.113% [at 42.5 µM]
12,COC(Cc1ccccc1)OC,0.102%
13,CCOC(=O)C1=NN(c2ccccc2)C(=O)C1,0.0536%
14,CCC(C)N(C)C(=O)c1cc2ccccc2c(-c2ccccc2Cl)n1 (stereo not given),-1.95% [at 42.5 µM]
15,CC(=O)NCCCS(=O)(=O)O,0.274% [at 42.5 µM]
16,CC(C)(C)C1CCCCC1O (stereo not given),-0.32%
17,NCCCN(CCO)CCO,0.0299%
18,CCN(CC)CCOc1ccc2c(c1)C(=O)c1cc(OCCN(CC)CC)ccc1-2,0.16% [at 42.5 µM]
19,CC(C)=CCCC(C)CC=O (stereo not given),0.0908%
20,O=CNc1ccccc1,-0.3%

row,SMILES,caspase-3/7 activation
1,CC(C)(C)c1cc(CO)cc(C(C)(C)C)c1O,1.65%
2,N#CCc1cccc(C(F)(F)F)c1,-0.105%
3,Cc1nc2ccccc2n1Cc1ccc(Cl)cc1,0.0872% [at 42.5 µM]
4,CCC(=O)OC(C)(C)C1CC=C(C)CC1 (stereo not given),-0.0808%
5,O=C(O)c1cn(C2CC2)c2cc(Cl)c(F)cc2c1=O,-0.561% [at 42.5 µM]
6,CN1CCC[C@@H]1c1cccnc1,-0.0376% [at 42.5 µM]
7,CC(=O)SCc1ccco1,0.194%
8,C=CC(C)(CCC=C(C)C)OC(=O)c1ccccc1 (stereo not given),2.86%
9,O=c1[nH]cnc2ccccc12,-1.7%
10,CCCCCCCCCCCCCCCCCBr,-0.258% [at 19 µM]
11,Nc1nc(N)c2nc(CNc3ccc(C(=O)N[C@@H](CCC(=O)O)C(=O)O)cc3)cnc2n1,0.458%
12,O=C=NC1CCC(CC2CCC(N=C=O)CC2)CC1 (stereo not given),2.01%
13,CCOC(=O)CC(C)C,-0.428%
14,CC(C)(C)C(=O)OCOP(=O)(COCCn1cnc2c(N)ncnc21)OCOC(=O)C(C)(C)C,1.6% [at 42.5 µM]
15,C=CC[N+]1([C@H]2C[C@H]3[C@@H]4CC[C@H]5C[C@H](OC(C)=O)[C@@H](N6CCCCC6)C[C@]5(C)[C@H]4CC[C@]3(C)[C@H]2OC(=O)CC)CCCCC1,-1.05% [at 42.5 µM]
16,CC(C)(C)c1cc(CCC(=O)OCC(COC(=O)CCc2cc(C(C)(C)C)c(O)c(C(C)(C)C)c2)(COC(=O)CCc2cc(C(C)(C)C)c(O)c(C(C)(C)C)c2)COC(=O)CCc2cc(C(C)(C)C)c(O)c(C(C)(C)C)c2)cc(C(C)(C)C)c1O,0.514% [at 42.5 µM]
17,C=C(C)C(=O)OCCN(C)C,-2.24%
18,CCCc1ccccc1,1.09%
19,Cc1ccc(C(C)c2ccc(C)c(C)c2)cc1C,0.304%
20,C=Cc1c(C)c2cc3[nH]c(cc4nc(cc5nc(cc1[nH]2)C(C)=C5CCC(=O)O)C(CCC(=O)O)=C4C)c(C)c3C=C,0.0535% [at 42.5 µM]
